An excerpt weighted towards active compounds, which were near 4.7% of everything screened.
PfHsp90 set2 – reduces growth (ATP signal) of yeast expressing P. falciparum Hsp90 | inhibition, % at 9.4 µM | 0.32% of 310,000 active | S. cerevisiae expressing PfHsp90, BacTiter-Glo ATP, 48 h; yeast lacking PDR1 and PDR3 efflux regulators | AID 504621;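 active = every replicate shows inhibition above about 80%, whatever the replicate mean, limit read from the data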
SKKanGAS inh – inhibitors of SKKanGAS S. pyogenes growth in kanamycin (SK-promoter or general growth effect). 1.3% of 300,000 active. AID 1662. BacTiter-Glo, 6 h. inhibition, % at 7.5 µM;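 active = mean replicate score, as percent of positive control median, at least 50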;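 note: strain carries kanamycin resistance gene driven by streptokinase promoter and grows in 40 µg/ml kanamycin; loss of luminescence reflects streptokinase promoter inhibition or plain growth inhibition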
tim23-1 inh – growth inhibitors of tim23-1 mutant yeast; S. cerevisiae tim23-1 growth, BacTiter-Glo luminescence, 24 h; inhibition, % at 20 µM; 1.3% of 330,000 active; AID 463212;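 active = growth inhibition of the mutant yeast at or above 50%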;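 note: temperature-sensitive mutant grown at 25 °C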
EBI2 antag – antagonists of human EBI2 receptor; EBI2 beta-arrestin recruitment, luminescence, 7a,25-OHC stimulated; inhibition, % at 5 µM; P32249; 0.81% of 360,000 active; in the data active = inhibition above about 38%;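 note: enzyme fragment complementation signal reports receptor beta-arrestin coupling in cells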
Target sequence (P32249 whole entry, looked up, the tested form may be a part): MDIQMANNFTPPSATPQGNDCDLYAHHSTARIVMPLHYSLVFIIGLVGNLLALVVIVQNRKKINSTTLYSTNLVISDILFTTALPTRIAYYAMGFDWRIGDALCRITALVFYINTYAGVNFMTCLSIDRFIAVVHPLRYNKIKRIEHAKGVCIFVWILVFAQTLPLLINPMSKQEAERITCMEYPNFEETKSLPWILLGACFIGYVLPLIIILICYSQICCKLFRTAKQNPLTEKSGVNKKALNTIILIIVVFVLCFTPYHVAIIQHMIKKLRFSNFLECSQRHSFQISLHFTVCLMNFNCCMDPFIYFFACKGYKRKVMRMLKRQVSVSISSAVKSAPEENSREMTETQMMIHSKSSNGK
tim10-1 inh – inhibits growth of tim10-1 mutant yeast. S. cerevisiae tim10-1 ts strain growth, BacTiter-Glo, 24 h. 2.2% of 330,000 active. inhibition, % at 20 µM;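 active = inhibition of at least 40%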;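 note: mutant grown at 25 °C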
TIM10 inh – growth inhibitors of TIM10 yeast strain; S. cerevisiae TIM10 strain growth, BacTiter-Glo luminescence, 24 h; inhibition, % at 10 µM; 1.4% of 330,000 active;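 active = inhibition of 40% or more at the single tested concentration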;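 note: wild-type TIM10 isogenic control strain grown at permissive 25 °C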
tim10-1 conf – confirmation of tim10-1 mutant yeast growth inhibitors | shares compounds with tim10-1 inh | S. cerevisiae tim10-1 ts strain growth, BacTiter-Glo, 24 h | inhibition, % at 20 µM | 56% of 7,400 active;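 active = inhibition of yeast growth at or above a set limit in either of two repeat tests at 20 µM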;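 note: tim10-1 mutant grown at permissive 25 °C to find synthetic lethal compounds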
Each line names hits and unclear results; the compound was inactive in the other large screens (follow-up assays come after a bar, where shown).

Cn1nc(-c2ccccc2)cc1NC(=O)Nc1ccc(C(C)(C)C)cc1	tim10-1 inh 40.6 | tim10-1 conf 38.7
Cn1c(/C=N/Nc2nc3ccccc3[nH]2)nc2ccccc21	tim10-1 inh 40.8 | tim10-1 conf inactive
O=C(Cn1nc2ccccc2n1)N/N=C/c1cc(Cl)cc([N+](=O)[O-])c1O	none (no result: SKKanGAS inh, tim23-1 inh, tim10-1 inh, TIM10 inh)
COc1cc(C(=O)NCC2CCCO2)ccc1OCc1ccc(Cl)cc1Cl (stereo not drawn)	tim10-1 inh 43 | tim10-1 conf 30
Cc1ccnc(NC(=O)COC(=O)C2COc3ccccc3O2)n1 (stereo not drawn)	tim10-1 inh 64.0 (no result: PfHsp90 set2, SKKanGAS inh) | tim10-1 conf inactive
Cc1cc(Cl)c2oc(C(=O)N(C)C3CCOC3)c(C)c2c1 (stereo not drawn)	tim10-1 inh 40.6 | tim10-1 conf inactive
C/C(=N\NC(=S)Nc1ccc(C)c(C)c1)c1ccc(N2CCOCC2)cc1	tim10-1 inh 41 | tim10-1 conf inactive
CCCN(CC(=O)Nc1ccccc1C)C(=O)CCl	tim10-1 inh 41 | tim10-1 conf inactive
N#Cc1cccc(C(=O)C(=O)N2CCN(c3ccccc3)CC2)c1	none (no result: PfHsp90 set2, SKKanGAS inh, tim23-1 inh, tim10-1 inh, TIM10 inh)
CC1(C)Cc2cccc(OC(=O)NCCc3ccc(F)cc3)c2O1	none (no result: PfHsp90 set2, SKKanGAS inh, tim23-1 inh, tim10-1 inh, TIM10 inh)
O=C(/C=C/c1ccccc1)NNC(=O)c1ccco1	none
Cc1cc(C)cc(C(=O)OCC(=O)NC2CCCC2)c1	none
CC(O)/C=C/c1ccc2ccccc2n1 (stereo not drawn)	tim10-1 inh 49 | tim10-1 conf 35
COC(=O)c1ccc(N2C(=O)CC(N(C)CCc3ccc(OC)c(OC)c3)C2=O)cc1 (stereo not drawn)	tim10-1 inh 41 | tim10-1 conf 44
COc1ccc(-c2cc(=O)oc3cc(OC(C)C(=O)NCc4ccccn4)ccc23)cc1 (stereo not drawn)	none
Nc1nonc1-c1nc2ccccc2n1CC(=O)N/N=C/c1ccc(-c2cccc(C(=O)O)c2)o1	SKKanGAS inh 67.8
COC(=O)N/N=C/c1ccccc1OCc1ccccc1	none
CCOC(=O)C1CCCc2c1[nH]c1ccc(Cl)cc21 (stereo not drawn)	tim10-1 inh 43 | tim10-1 conf 32
C=CCNc1sc(C(=O)c2ccccc2)c(N)c1-c1nc2ccccc2s1	tim10-1 inh 40.0 (no result: PfHsp90 set2) | tim10-1 conf inactive
O=C(Nc1ccc2ccccc2n1)c1ccccc1	none
COc1cc(/C=C(\C#N)C(=O)NCC2CCCO2)ccc1OCC(N)=O (stereo not drawn)	none (no result: PfHsp90 set2)
COc1ccc(C2CC(c3cccs3)=NN2C(=O)CSc2nc3c(cnn3-c3ccccc3)c(=O)[nH]2)cc1 (stereo not drawn)	SKKanGAS inh 64
N/C(=N\OC(=O)c1ccc(Cl)cc1)c1ccc(Cl)cc1	tim10-1 inh 43.2 | tim10-1 conf 33.6
c1ccc(Cn2nnc3c(N4CCC5(CC4)OCCO5)ncnc32)cc1	tim10-1 inh 42 | tim10-1 conf inactive
CCOc1ccc(C(c2c(C)[nH][nH]c2=O)c2c(C)[nH][nH]c2=O)cc1OC	tim10-1 inh 42 | tim10-1 conf inactive
CCCC(=O)N1CCCC1(C)C(=O)NCc1ccc(F)cc1Cl (stereo not drawn)	none (no result: PfHsp90 set2, SKKanGAS inh, tim23-1 inh, tim10-1 inh, TIM10 inh)
CC(=NNC(=S)Nc1ccc(C)cc1)c1ccccn1	none (no result: SKKanGAS inh, tim23-1 inh, tim10-1 inh, TIM10 inh)
CCOc1ccc(N2C(=O)CC(N(C)Cc3ccccc3)C2=O)cc1 (stereo not drawn)	none
COCCNC(=O)/C(C#N)=C/c1ccc(OC(=O)c2cccs2)c(OC)c1	none (no result: tim23-1 inh, tim10-1 inh, TIM10 inh)
Cc1ccc(S(=O)(=O)N2CCCCC2)cc1C(=O)Nc1ccc(S(=O)(=O)Nc2ncccn2)cc1	none
CCCN(CCC)CC(=O)Nc1cccc2c1OCO2	none
CCc1cc(C(=O)N2CCN(c3ncc(C(F)(F)F)cc3Cl)CC2)sc1C	SKKanGAS inh inconclusive, tim10-1 inh 41.7 | tim10-1 conf 35.4
CCOC(=O)/C(C#N)=C/c1ccc(OC)c(OC)c1	none
c1ccc(C(NCCNC(c2ccccc2)c2ccccc2)c2ccccc2)cc1	SKKanGAS inh 104.6, tim10-1 inh 42.8 | tim10-1 conf inactive
COCc1ccc(C(=O)N2CCCC(Nc3ccc(C(C)C)cc3)C2)o1 (stereo not drawn)	none
COc1ccc(-c2nc(-c3cccs3)c(-c3cccs3)[nH]2)cc1OC	SKKanGAS inh 68, tim10-1 inh 50 | tim10-1 conf 36
O=C(CCCOc1ccc(Cl)cc1Cl)N/N=C/c1cccc([N+](=O)[O-])c1	none
Cc1cc(C)c(NC(=O)c2cccc3c2C(=O)N(C2CCCCC2)C3)c(C)c1	tim10-1 inh 49.3 | tim10-1 conf inactive
O=c1nc(Nc2ccccc2)sc2ccc([N+](=O)[O-])cc12	none
CCOc1ccccc1NC1=C(Cl)C(=O)N(Cc2ccccc2)C1=O	tim10-1 inh 43.8 | tim10-1 conf inactive
O=C1c2cccc3cccc(c23)C(=O)N1CCN1CCN(C(=S)Nc2ccc(Cl)cc2)CC1	none
S=c1[nH]nc(-c2ccccc2)n1/N=C/c1ccc(-c2ccccc2Cl)o1	tim10-1 inh 44.7 | tim10-1 conf inactive
COc1ccc([N+](=O)[O-])cc1NCc1ccccc1	tim10-1 inh 43 | tim10-1 conf inactive
CCCOc1ccc(N2C(=O)CC(SCCN)C2=O)cc1 (stereo not drawn)	tim10-1 inh 42 | tim10-1 conf inactive
N/C(=N\OC(=O)c1ccco1)c1cccnc1	none
CCc1nnc(NC(=O)CSc2nc3ccccc3s2)s1	none
COc1ccc(C(=O)Nc2cc3c(cc2N2CCCCC2)n(C)c(=O)n3C)cc1OC	tim10-1 inh 48 | tim10-1 conf inactive
CN1CC(c2ccccc2)C2(SC(=S)N(Cc3ccco3)C2=O)C12C(=O)Nc1ccccc12 (stereo not drawn)	tim10-1 inh 44 (no result: PfHsp90 set2) | tim10-1 conf inactive
COc1ccc(/C=C/C(=O)c2cc3cccc(OC)c3oc2=O)cc1	tim10-1 inh 43 | tim10-1 conf inactive
S=c1nc[nH]c2c1ncn2C1CCCO1 (stereo not drawn)	none
CCOC(=O)Nc1nc(-c2ccccc2)c(C(=O)c2ccccc2)s1	tim10-1 inh 40.2 | tim10-1 conf inactive
O=C1CCC(c2ccc3ccccc3c2)O1 (stereo not drawn)	none (no result: PfHsp90 set2, SKKanGAS inh, tim23-1 inh, tim10-1 inh, TIM10 inh)
C[C@@]12C(=O)Nc3ccc(Br)cc3C(=O)N1[C@H]1c3cc(Cl)ccc3OC[C@@H]1[C@@H]2c1ccccc1	none (no result: SKKanGAS inh)
C=CCn1c(COc2ccccc2)nnc1SC(C)C(=O)N/N=C/c1cc(Cl)ccc1O (stereo not drawn)	SKKanGAS inh 104.6
CC(C)OC(=O)CC1C(=O)NCCN1C(=S)NC(=O)c1cccs1 (stereo not drawn)	none
Cc1ccc(Cl)cc1N1CCN(C(=O)c2cn(C)c(=O)c3c2c2ccccc2n3C)CC1	SKKanGAS inh 81.7
O=C(CN(c1ccccc1Cl)S(=O)(=O)c1ccccc1)NC1CC2CCC1C2 (stereo not drawn)	none (no result: PfHsp90 set2, SKKanGAS inh, tim23-1 inh, tim10-1 inh, TIM10 inh)
Cc1sc(NC(=O)c2ccco2)c(C(c2cccnc2)N2CCCC2)c1C (stereo not drawn)	tim10-1 inh 52.2 (no result: PfHsp90 set2) | tim10-1 conf 45.0
Cc1ccc(S(=O)(=O)NCCSc2nnnn2-c2ccccc2)cc1	none

Compound activity from PubChem BioAssay.
